High-throughput results (PubChem)
TDP1 cell CPT – DT40-hTDP1 cell growth loss with CPT | 12% of 420,000 active | Potency, µM (highest dose often 46.2 µM), for the others: top-dose activity change, negative = growth inhibition, most hits filed as inhibitors | chicken DT40 Tdp1-/-;hTDP1 cells + 20 nM CPT, ATP luminescence, 48 h | AID 686979; note: potency is the fitted concentration of half-maximal effect; % is set by controls: 0 for no effect and ±100 for the full control effect; nearly all actives have a fitted effect of over 55% in size
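Chicken DT40 Tdp1-/- cells complemented with human TDP1, 400 cells/well, exposed to compounds plus 20 nM camptothecin for at least 48 h at 37 C; viability read as ATP content by CellTiter-Glo luminescence.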
HepG2 tox – counter-screen for TGF-b inhibitors: cytotoxicity in HepG2 cells; HepG2 CAGA-GFP viability, ATP luminescence, 18 h; Potency, µM (highest dose often 46.1 µM), for inactives: at the top dose activity change, negative = cytotoxicity, most hits filed as cytotoxic; 0.76% of 410,000 active; AID 588856; note: potency is the fitted concentration of half-maximal effect
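HepG2 CAGA-GFP cells (1000/well, DMEM with 1% FBS) received compound, then TGF-beta at 500 pg/mL final, and were incubated 18 hours at 37 degrees C. Viability was read by CellTiter-Glo luminescence. Media-only wells were set as complete cell-killing and DMSO as no toxicity.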
TDP1 inh – inhibitors of human tyrosyl-DNA phosphodiesterase TDP1; Q9NUW8; recombinant TDP1, AlphaScreen DNA substrate cleavage; Potency, µM (doses to about 130 µM), inactives show at the top dose activity change, negative = inhibition, hits mostly inhibitors; 0.28% of 350,000 active; note: potency is the fitted concentration of half-maximal effect; % is set by controls: 0 for no effect and ±100 for the full control effect; nearly all actives have a fitted effect of over 40% in size
Target sequence (Q9NUW8 whole entry, looked up): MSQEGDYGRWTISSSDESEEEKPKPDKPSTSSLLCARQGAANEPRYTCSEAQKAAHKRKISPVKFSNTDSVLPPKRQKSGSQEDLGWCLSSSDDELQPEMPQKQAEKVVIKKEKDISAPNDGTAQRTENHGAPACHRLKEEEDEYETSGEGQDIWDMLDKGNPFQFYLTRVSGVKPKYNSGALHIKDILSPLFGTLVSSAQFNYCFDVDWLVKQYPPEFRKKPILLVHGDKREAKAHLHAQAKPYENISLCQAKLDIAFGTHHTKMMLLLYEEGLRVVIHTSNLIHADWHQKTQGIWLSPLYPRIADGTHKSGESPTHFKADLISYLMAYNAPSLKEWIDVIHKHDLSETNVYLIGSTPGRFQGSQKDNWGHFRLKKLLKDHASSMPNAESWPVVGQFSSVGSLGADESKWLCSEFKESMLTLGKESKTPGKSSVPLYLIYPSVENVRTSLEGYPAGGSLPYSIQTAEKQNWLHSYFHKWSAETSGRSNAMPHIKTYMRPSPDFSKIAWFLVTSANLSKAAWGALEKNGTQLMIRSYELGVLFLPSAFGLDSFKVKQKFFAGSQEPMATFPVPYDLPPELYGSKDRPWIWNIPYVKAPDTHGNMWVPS
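Tdp1 1 nM final; 15 min RT w/ cpd; substrate 15 nM, 5 min; beads 10 ug/ml, 10 min; AlphaScreen read. Neg ctrl: no enzyme.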
IL-1B inflam inh – inhibitors of inflammasome signaling (IL-1 beta secretion) | THP-1 LPS/ATP IL-1B secretion, AlphaLISA, 16 h; stronger effect = lower value | activity change, % at 57.5 µM | 4.7% of 360,000 active | AID 743279; in the data active = activity change below about -50%; inconclusive = mostly about -30% to -49%; note: % is set by controls: 0 for no effect and ±100 for the full control effect
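Secreted IL-1B measured by AlphaLISA bead assay after 16 h compound exposure of THP-1 cells; compounds (final up to 57.5 uM) added 1 h before LPS (250 ng/mL) and ATP (1.25 mM) stimulation; lower signal means less secretion.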
TGFb inhibitor – inhibitors of TGF-b signaling. HepG2 CAGA-GFP TGF-b/SMAD3 reporter, GFP fluorescence, 18 h; TGF-beta stimulated, 500 pg/mL final. Potency, µM (titrated, usually from 46.1 µM), inactives show at the highest dose activity, negative = inhibition, actives largely listed as inhibitors. 1.2% of 410,000 active. AID 588855; note: potency is the fitted concentration of half-maximal effect; % is set by controls: 0 for no effect and ±100 for the full control effect; nearly all actives have a fitted effect of over 65% in size
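Per well, imaged GFP fluorescence of HEPG2 CAGA-GFP cells gives the signal; cells get compound, then TGF-beta (500 pg/mL final), 18 h at 37 degrees C; %Activity versus -TGF-beta and +DMSO controls.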
DT40 TDP1 no CPT – qHTS for Inhibitors of human tyrosyl-DNA phosphodiesterase 1 (TDP1): qHTS in cells in absence of CPT | DT40 Tdp1-/- hTDP1 cells, no CPT, ATP luminescence, 48 h | Potency, µM (series often up to 46.2 µM), inactives show top-dose activity change, negative = growth inhibition, most hits filed as inhibitors | 15% of 420,000 active | AID 686978, 2013; note: potency is the fitted concentration of half-maximal effect; % is set by controls: 0 for no effect and ±100 for the full control effect; nearly all actives have a fitted effect of over 55% in size
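Camptothecin absent (DMSO only). Human TDP1-complemented DT40 knockout cells, 400 cells/well, 37 °C for minimum 48 hr; ATP measured via CellTiter-Glo, 30 min dark incubation, luminescence.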
An asterisk follows results filed as active; u = inconclusive; x = no result shown; [ ] = another dose, or the depositor's remark. This is a sample that favours compounds with a hit; in the whole collection about 18% have one here. Unless noted, calls come from the whole dose curve; as a rule, active = well fitted curve in the direction sought with a large enough effect; inconclusive = small, poorly fitted or top-dose-only effect, or another doubt; inactive = no such curve, though single readings can be large; an effect the other way counts as inactive or inconclusive.

SMILES	TDP1 cell CPT	HepG2 tox	TDP1 inh	IL-1B inflam inh	TGFb inhibitor	DT40 TDP1 no CPT
CC(C)(C)C(=O)Cn1c(=O)n(-c2ccc(Cl)c(Cl)c2)c(=O)c2c3c(sc21)CCCC3	u	1.5%	-2.7%	x	2.3%	-9.0%
CCC(C(=O)Nc1cc(C)nn1-c1nc(C)cc(C)n1)c1ccccc1 (stereo not given)	25.9µM*	-30.1%	-5.0%	-10.7	-23.9%	18.4µM*
Cc1ccc(-c2nc3cnccn3c2Nc2ccc3c(c2)OCO3)o1	u	-10.0%	8.7%	46.7	-12.8%	-21.2%
COc1ccc(Cc2nnc(NC(=O)c3cc(OC)c(OC)c(OC)c3)s2)cc1	u	-21.2%	x	0.0	-27.7%	u
COc1ccc(CNC(=O)C2CCCN(S(=O)(=O)c3cccc4nsnc34)C2)cc1 (stereo not given)	-11.2%	16.7%	3.1%	-15.7	u	23.1µM*
O=C(COc1ccccc1)Nc1ccncc1Cl	0.0%	1.2%	1.9%	5.0	0.9%	12.5%
O=C(CCCc1ccccc1)N1CCN(c2ccc([N+](=O)[O-])cc2)CC1	18.4µM*	2.1%	7.3%	-1.7	0.0%	18.4µM*
CC1=C(c2ccc(C)c(C)c2)S(=O)(=O)N=C1N1CCN(c2cccc(C)c2)C(C)C1 (stereo not given)	18.4µM*	-27.6%	5.7%	x	u	10.3µM*
CCOc1ccc(Sc2cc(C(=O)NCCc3ccc(OC)c(OC)c3)c3ccccc3n2)cc1	3.66µM*	-19.6%	0.0%	x	-11.7%	5.8µM*
COC(=O)C1=C(C)NC(C)=C(C(=O)OCC(C)C)C1c1ccccc1[N+](=O)[O-] (stereo not given)	6.51µM*	-45.1%	14.9%	-65.0*	17.8µM*	5.17µM*
COc1ccc(OC)c(NC(=O)c2cnc(Nc3ccc(C)c(Cl)c3)c3ccccc23)c1	-24.7%	1.2%	5.9%	x	-19.3%	u
CC1CCC2C(=O)OC(CN=[N+]=[N-])CN2C1c1ccc(Br)cc1 (stereo not given)	x	x	3.7%[21 µM]	x	x	x
Cc1cc(Br)c(NC(=O)c2c(-c3c(Cl)cccc3Cl)noc2C)c(Br)c1	20.6µM*	7.0%	-11.4%	30.3	-0.4%	u
CCOc1ccc(S(=O)(=O)N2CCC(n3c(C)nc4cccnc43)CC2)cc1	20.6µM*	5.0%	5.3%	x	-20.4%	11.6µM*
COc1cccc(CN2CC(C(=O)NCCN3CCOC3=O)CCC2=O)c1 (stereo not given)	-3.2%	13.8%	5.5%	-5.6	8.0%	14.2%
COc1ccc(Nc2nc(OC)nc(N3CCOCC3)n2)cc1	2.9%	-4.1%	6.0%	-13.0	20.0%	6.5%
COc1ccc(Cn2ccc3nc(C)c(C(=O)NCc4ccc(C)cc4)cc3c2=O)cc1	25.9µM*	-4.0%	4.5%	x	-10.3%	u
O=C(COc1cccnc1[N+](=O)[O-])Nc1cccc2ccccc12	-15.2%	2.0%	0.7%[56.1 µM]	-1.0	-2.2%	-2.0%
N#CCC(=O)Nc1ncc(Cc2ccccc2Cl)s1	-10.8%	-0.7%	0.0%	-5.8	-26.5%	-20.0%
COC(=O)[C@@]12C[C@@H](CC(=O)N3CCN(C(=O)c4ccco4)CC3)C(=O)N(Cc3ccc4c(c3)OCO4)C1=CCC(C)(C)C2	18.4µM*	x	x	u	x	20.6µM*
COc1ccccc1CN1C[C@@H]2C[C@@H](c3ccc(C)cc3)N3CCC[C@@]23C1=O	-22.7%	-15.3%	0.0%	-28.0	u	u
COc1ccccc1N1CCN(Cc2nc(N)nc(Nc3ccc(C)c(Cl)c3)n2)CC1	14.6µM*	-45.1%	13.4%	-15.0	u	9.2µM*
Cc1ccc(NC(=O)CCCCCN2C(=O)[C@@H]3Cc4ccccc4CN3C2=O)c(Cl)c1	u	-22.0%	0.8%	-26.2	u	u
CCOc1ccccc1NC(=O)c1cc(S(=O)(=O)NC2CCCC2)ccc1F	-19.0%	-13.3%	0.0%	x	u	u
Cc1c(OCc2ccccc2)c(=O)ccn1Cc1ccc(Cl)cc1	u	-43.8%	4.0%	-17.7	-20.8%	16.4µM*
SMILES	TDP1 cell CPT	HepG2 tox	TDP1 inh	IL-1B inflam inh	TGFb inhibitor	DT40 TDP1 no CPT
CC(=O)NC(=S)NNC(=O)COc1ccc(Br)cc1	-37.7%	-1.4%	6.0%	-4.3	3.0%	0.9%
O=C(Nc1ccc(Br)cc1F)c1ccc2c(c1)N(Cc1ccccc1)C(=O)CS2=O (stereo not given)	9.2µM*	-34.0%	5.2%	-57.5*	-19.8%	13µM*
O=C1c2ccccc2C(=O)N1c1noc2ccccc12	x	x	1.4%	x	x	x
Cc1ccc(S(=O)(=O)N(C)[C@H]2C[C@H]3c4[nH]c5ccccc5c4CCN3C[C@H]2[C@H](C)O)cc1	20.6µM*	-16.1%	x	-7.0	u	u
CC(=O)c1ccc(NC(=O)C[n+]2ccc(N(C)C)cc2)cc1	-13.4%	5.8%	5.7%	21.7	4.0%	-10.9%
c1ccc(-c2ccccc2OCCOCCN2CCc3ccccc3C2)cc1	u	-35.8%	0.0%	-75.1*	u	11.6µM*
COc1ccccc1CNC(=O)c1oc2ccccc2c1C	-28.6%	-16.3%	5.5%	-13.0	-8.8%	-11.6%
CCOC(=O)N1CCN(C(=O)c2ccccc2-c2ccccc2)CC1	3.66µM*	1.7%	2.7%	26.6	-20.3%	3.26µM*
COc1cccc(NC(=O)C2CCCN(S(=O)(=O)c3cn(C(C)C)cn3)C2)c1 (stereo not given)	-15.1%	1.7%	3.8%	x	12.4%	-26.8%
COc1ccc(/C=C2/C(=O)C(C)(C(C)C)CCC2C)cc1 (stereo not given)	13.4%	-14.8%	x	16.8	0.5%	-26.6%
O=C(O)CC(NS(=O)(=O)c1ccc2c(c1)OCCO2)c1ccccc1[N+](=O)[O-] (stereo not given)	7.4%	-3.9%	2.4%	19.1	-2.7%	-3.1%
Cc1ccn(CC(=O)N2CCCC(N3CCN(Cc4ccc5c(c4)OCO5)CC3)C2)n1 (stereo not given)	5.2%	1.2%	4.3%	22.1	6.8%	-2.8%
O=C1NC(=Nc2ccccc2)S/C1=C\c1cccn1-c1ccccc1	9.2µM*	-28.0%	7.9%	-5.5	-21.5%	20.6µM*
COc1ccc(S(=O)(=O)N/N=c2\oc3c(OC)cccc3cc2S(=O)(=O)c2ccc(C)cc2)cc1OC	-25.1%	-5.8%	2.3%	-54.3*	-1.7%	-16.0%
CC(Sc1nnc(-c2ccco2)n1C)C(=O)N1C(C)CCCC1C (stereo not given)	3.1%	6.0%	3.8%	10.5	12.5%	-12.9%
Cc1c2cnn(-c3ccccc3)c(=O)c2c(C)n1C(C)C(=O)NCc1cccc(Br)c1 (stereo not given)	u	-17.1%	7.6%	x	-5.5%	u
CN(C(=O)COC(=O)c1nn(C)c(=O)c2ccccc12)c1c(N)n(Cc2ccccc2)c(=O)[nH]c1=O	-1.1%	-15.9%	x	3.7	25.3%	-17.0%
